Screening results from PubChem.
PfHsp90 set2 – inhibits growth of yeast expressing Plasmodium falciparum Hsp90; S. cerevisiae expressing PfHsp90, BacTiter-Glo ATP, 48 h; yeast lacking PDR1 and PDR3 efflux regulators; inhibition, % at 9.4 µM; AID 504621; 310,000 tested, 0.32% active;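 active = every replicate shows inhibition above about 80%, whatever the replicate mean, limit read from the data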
Rce1 inhib – inhibitors of yeast Ras-converting enzyme; Q03530; yeast membranes, quenched prenylated peptide cleavage fluorescence; calls only; AID 2563; 290,000 tested, 0.27% active;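 active = fall in fluorescence gain of 50% or more versus controls, with final raw signal at or below 3038400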
Target sequence (Q03530 whole entry, looked up): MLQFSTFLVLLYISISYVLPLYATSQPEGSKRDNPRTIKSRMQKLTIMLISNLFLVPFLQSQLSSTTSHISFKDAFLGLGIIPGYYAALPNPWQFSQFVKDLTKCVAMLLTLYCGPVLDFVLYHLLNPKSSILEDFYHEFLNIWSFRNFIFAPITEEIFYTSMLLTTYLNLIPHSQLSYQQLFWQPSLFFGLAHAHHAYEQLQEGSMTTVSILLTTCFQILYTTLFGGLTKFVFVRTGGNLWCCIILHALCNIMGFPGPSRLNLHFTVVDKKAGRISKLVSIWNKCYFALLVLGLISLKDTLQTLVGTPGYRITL
TIM10 inh – TIM10 yeast growth inhibition; S. cerevisiae TIM10 strain growth, BacTiter-Glo luminescence, 24 h; inhibition, % at 10 µM; 330,000 tested, 1.4% active; AID 463195;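 active = inhibition of 40% or more at the single tested concentration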;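 note: wild-type TIM10 isogenic control strain grown at permissive 25 °C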
tim23-1 inh – tim23-1 yeast growth inhibition. S. cerevisiae tim23-1 growth, BacTiter-Glo luminescence, 24 h. 330,000 tested, 1.3% active. AID 463212. inhibition, % at 20 µM;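 active = growth inhibition of the mutant yeast at or above 50%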;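 note: temperature-sensitive mutant grown at 25 °C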
tim10-1 inh – growth inhibitors of tim10-1 mutant yeast. S. cerevisiae tim10-1 ts strain growth, BacTiter-Glo, 24 h. inhibition, % at 20 µM. 330,000 tested, 2.2% active;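 active = inhibition of at least 40%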;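 note: mutant grown at 25 °C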
tim10-1 confirm – confirmation of tim10-1 mutant yeast growth inhibitors; shares compounds with tim10-1 inh; S. cerevisiae tim10-1 ts strain growth, BacTiter-Glo, 24 h; inhibition, % at 20 µM; 7,400 tested, 56% active;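 active = inhibition of yeast growth at or above a set limit in either of two repeat tests at 20 µM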;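 note: tim10-1 mutant grown at permissive 25 °C to find synthetic lethal compounds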
TIM10 conf – confirmation of TIM10 yeast growth inhibitors; shares compounds with TIM10 inh; S. cerevisiae tim10 strain growth, BacTiter-Glo luminescence, 24 h; inhibition, % at 10 µM; 4,600 tested, 63% active;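 active = inhibition of yeast growth at or above a set limit in either of two replicates at 10 µM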; note: this counterscreen used the strain with wild-type TIM10
A number is an active result; – = inactive; · = not tested or not shown. A selection: hits, their analogues and other compounds. The true share with any hit is near 3.7%.

SMILES	PfHsp90 set2	Rce1 inhib	TIM10 inh	tim23-1 inh	tim10-1 inh	tim10-1 confirm	TIM10 conf
CN1C/C(=C/c2ccsc2)C(=O)/C(=C/c2ccsc2)C1	–	–	49.3	–	54.2	30.8	33.0
C=CCc1ccc(OCCOc2cccc3ccc(C)nc23)c(OC)c1	·	–	51.7	–	42.3	32.3	31.0
Cc1ccc(S(=O)(=O)N2CCC(C(N)=O)CC2)cc1[N+](=O)[O-]	–	–	–	–	–	·	·
Cc1cc(C)c(C(=O)/C=C/c2ccc(C(C)C)cc2)c(=O)[nH]1	–	–	43.2	–	48.7	53.3	37.3
CC(C)CCn1cnc2c(cnn2-c2ccc(Cl)cc2)c1=O	–	–	–	–	–	·	·
Cc1ccc(NC(=O)CN2CCN(C(=O)C3CCCO3)CC2)c(C)c1 (configuration not stated)	–	–	–	–	–	·	·
CCOC(=O)C1(CCCc2ccccc2)CCN(C(=O)CCc2cnn(C)c2)CC1	–	–	42.7	–	52.9	40.7	–
O=C(Nc1cccc(NC(=O)c2ccc([N+](=O)[O-])o2)c1)c1ccco1	–	–	66.6	–	72.0	65.8	67.2
Cc1occc1C(=O)NNC(=O)c1ccc(Br)o1	–	–	–	–	–	·	·
Cc1cccc(/C=C/C(=O)c2ccc(NC3=NCCCS3)cc2)c1	–	–	66.2	–	54.3	50.4	59.4
C/C(=N\OCC(=O)N/N=C/c1ccc(C)cc1O)c1cccs1	–	–	53	–	–	·	–
CC(C)N1CCC2(CC1)N=C(c1ccc3c(c1)OCO3)CC(c1cc(Cl)ccc1O)N2 (configuration not stated)	120	–	51	–	53	45	51
N/C(=N\OC(=O)Cc1ccccc1)c1cccnc1	–	–	–	–	–	·	·
CC1=NN(c2ccc(F)cc2)C(=O)C1C(c1cccc(O)c1)c1c(C)[nH]n(-c2ccc(F)cc2)c1=O (configuration not stated)	–	–	–	–	–	·	·
CC(Oc1ccc(Cl)cc1)c1ccn[nH]1 (configuration not stated)	–	–	–	–	–	·	·
CCCS(=O)(=O)Nc1cccc(-c2nc3cccnc3s2)c1	–	–	–	–	–	·	·
CC(C)(C)N1CC23C=CC(C[C@@H]2C1=O)O3 (some centres not stated)	–	–	–	–	–	·	·
Cc1ccc(C(=O)CC(=O)c2ccccc2C)c(O)c1	–	–	–	–	–	·	·
Cc1ccccc1NC(=S)c1ccc2ccccc2n1	–	–	40	–	43	–	37
O=C1Nc2ccccc2/C1=C/c1cccnc1	–	–	51.2	–	49.0	35.5	31.6
CCOc1ccc(CCNC(=O)CCNC(=O)c2ccco2)cc1OCC	–	–	–	–	–	·	·
O=C(CCCN1C(=O)NC2(CCCC2)C1=O)Nc1ccc(Cl)c(S(=O)(=O)N2CCOCC2)c1	–	·	–	–	–	·	·
CCNC(=S)NNC(=O)c1cc(-c2cccc(OCC)c2)nc2ccccc12	–	–	–	–	–	·	·
Cc1cc(C)c2c(-n3cccc3)c(C(=O)NNS(=O)(=O)c3ccc(Br)cc3)sc2n1	·	–	40.8	–	40.7	43.6	–
O=C(/C=C/c1cn(-c2ccccc2)nc1-c1cccnc1)c1ccco1	·	–	47.9	–	57.2	47.9	41.2
SMILES	PfHsp90 set2	Rce1 inhib	TIM10 inh	tim23-1 inh	tim10-1 inh	tim10-1 confirm	TIM10 conf
O=c1[nH]c(N/N=C/c2ccccc2)nc2ccccc12	·	–	40.9	–	43.7	38.4	–
Nc1c(C(=O)NCCc2ccc(Cl)cc2)sc2ccc(S(=O)(=O)N3CCCCC3)cc12	·	–	44	–	43	35	–
O=[N+]([O-])c1ccc2c(OCc3nnc(-c4ccccc4Br)o3)ncnc2c1	–	–	45	–	–	·	31
CCSc1nc2ccccc2n1CC(=O)O	–	–	–	–	–	·	·
CCC(=O)NC(c1ccccc1OC)c1ccc2cccnc2c1O (configuration not stated)	–	–	–	–	–	·	·
COc1cccc(C(=O)Nc2cccc(-c3nnc(-c4ccccc4)o3)c2)c1	–	–	–	–	–	·	·
Cc1ccnc(NC(=O)c2ccc([N+](=O)[O-])s2)c1	–	–	69	–	75	72	80
O=C(O)c1c(-n2cccc2)sc2c1CCCC2	–	–	–	–	–	·	·
CC[C@@H]1CC=C[C@H]2[C@H]1C(=O)N(Cc1ccccc1)[C@H]2c1ccc2ccccc2c1	·	–	45.0	–	41.3	–	37.7
COc1ccc([N+](=O)[O-])cc1NC(=O)Cc1ccccc1Cl	–	–	–	–	–	·	·
Cc1cccc(OCC(=O)O/N=C(\N)Cc2cccs2)c1	–	–	–	–	–	·	·
CCCc1[nH]nc2c1C(c1cn[nH]c1-c1ccc(F)cc1)C(C#N)=C(N)O2 (configuration not stated)	–	–	40.8	–	43.8	47.7	33.8
COc1ccc(O)c(C(=O)/C=C/c2cc3ccccc3o2)c1	–	–	48.0	–	56.8	36.8	–
COc1ccccc1C(c1nnnn1CCc1ccccc1)N1CCCCCC1 (configuration not stated)	–	–	43	–	42	–	–
S=C(NNc1cccc(Cl)c1)NC1CCCCC1	–	–	61	–	49	41	55
COc1ccc(/C=C(\CC(=O)O)c2nc3ccccc3o2)cc1	–	·	–	–	–	·	·
O=C(CONS(=O)(=O)c1ccc(Cl)cc1)NCCNc1ncc(C(F)(F)F)cc1Cl	–	–	–	–	–	·	·
COc1ccc(NC(=O)c2cccc(S(=O)(=O)N3CCc4ccccc43)c2)cn1	·	–	45	–	46	41	40
Oc1ccccc1-c1nc(NCC2CCCO2)c2ccccc2n1 (configuration not stated)	–	·	61	–	56	40	–
CNC(=O)C(=O)NCCN1CCN(S(=O)(=O)c2ccc3ccccc3c2)CC1	–	–	–	–	–	·	·
O=C(OCC(=O)c1c[nH]c2ccccc12)c1ccc([N+](=O)[O-])s1	110.2	–	72.9	–	40.3	52.6	84.2
CCCCN(C(=O)Cc1ccc2c(c1)OCCO2)c1c(N)n(CCC)c(=O)[nH]c1=O	–	·	–	–	–	·	·
COc1ccc(OCCOC(=O)c2cccs2)cc1	·	–	–	–	–	·	·
N/C(=N\OC(=O)CSc1ccccc1)c1ccc([N+](=O)[O-])cc1	–	–	–	–	–	·	·
Cc1ccc(-c2cc(C(=O)N3CCN(c4ncccn4)CC3)c3ccccc3n2)cc1	–	–	44.5	–	45.4	–	–
CC(C)NC(=O)CCc1nnc(Cc2cccc(C(F)(F)F)c2)o1	–	–	–	–	–	·	·
C=CCC(=O)NC1CC(C)(C)Cc2c1cnn2-c1ccc(C)cc1 (configuration not stated)	–	–	–	–	–	·	·
